For 40 sequences, sensor-assay potency score (higher = more potent) results are on record in the OligoGym collection.
Note: reference of the scale not given here.

For the first test, the target named is PML. The experiment in a line: pooled miR-30 sensor sort-seq; sequence = guide strand. The following applies: shRNA.
TCCATCTTGATGACCTTCCTGG returned a sensor-assay potency score (higher = more potent) of -0.889.
In the case of TACAGCTGCATCTTTCCCCTGG, the sensor-assay potency score (higher = more potent) was 0.227.
Regarding TTCTTGAGTTTGAAGCTGCTGG, the sensor-assay potency score (higher = more potent) was -0.233.
Same read-out and setting: the figure for TTCATTGTCAATCTTGAGGTCA is 0.253; for TTCGGCATCTGAGTCTTCCGAG it is 0.322; for AAGTCTGAGAGTCACCTGCTGT it is -0.995.
TATTGGAGACATCCTCTCCATA: the sensor-assay potency score (higher = more potent) is -1.32.
TATCTTTCTACATGGATGGAGT had a sensor-assay potency score (higher = more potent) of -0.448.
For TTGTATTGGAGACATCCTCTCC, the sensor-assay potency score (higher = more potent) was -0.965.
The same measure, in the same setting: for TTTCTCGCCAGGTAGGTCTGGG the value was 0.0297; for TTGTATTGGAGACATCCAGGTC, -0.853.

A further test has as its target PNPLA3. Described as above. The note with it: shRNA.
TATCGCACGCCTCTGAAGGAAG returned a sensor-assay potency score (higher = more potent) of -1.42.
TAGCAGCTCATCTCCCTCCAGC gave a sensor-assay potency score (higher = more potent) of -1.05.
Sequence TAAGACATTATCCTAATGGGTA returned a sensor-assay potency score (higher = more potent) of -0.331.
TAGCAAGTTGCAAATCTTGCTC showed a sensor-assay potency score (higher = more potent) of -0.46.
The same measure, in the same setting: the figure for TAGAAGGGGATGAAGCAGGAAC is -0.79; for TCTTGCTCATGTATCCACCTTT it is -0.0736.
Regarding TTTGCAGAGACCCTGTCGGAGG, the sensor-assay potency score (higher = more potent) was -0.649.
TTGCTTAAGTTGAAGGATGGAT registered a sensor-assay potency score (higher = more potent) of -0.584.
In turn, TTCGTGGACTTGACTTTAGGGC registered a sensor-assay potency score (higher = more potent) of -0.495.
The same measure, in the same setting: the figure for TCTGCTTTGGTCTCTGCTGGAC is -0.599.
On the same count and under the same terms, the figure for TTACATAAGACATTATCCTAAT is -0.725; for ATTACATAAGACATTATCCTAA it is -0.605.

The target of the next test is POLG. The description is as above. The following applies: shRNA.
The sequence TAATCCAGTTCTTCTACCGTTT displayed a sensor-assay potency score (higher = more potent) of -0.468.
The same measure, in the same setting: the figure for TTGAACATTTCTGACTCTGTGC is 0.0886; for TTTAGGTGTGACCCGCATCTGC it is -1.03; for TTATTGAACATTTCTGACTCTG it is 0.362.
As for TTGTCCTGTAGTCCACACCGAT, the sensor-assay potency score (higher = more potent) was -1.34.
In turn, TTGTAGGCAAACATGCACCTGG returned a sensor-assay potency score (higher = more potent) of 0.0528.
In turn, TTGGCTGCTATCCACAGACTGC yielded a sensor-assay potency score (higher = more potent) of -1.02.
In turn, TTCCTCATCATAGTCGGGGTGC had a sensor-assay potency score (higher = more potent) of 0.36.
For TATGGCACTATTGTCAGTGAGC, the sensor-assay potency score (higher = more potent) was -0.848.
TATTGAACATTTCTGACTCTGT returned a sensor-assay potency score (higher = more potent) of 0.187.
ATTACAGCTATTACCATCCTTG: the sensor-assay potency score (higher = more potent) was -0.0536.
Same read-out and setting: the figure for TTAAACTGCATTAGTAAGCGCT is -0.404.

In a further test the target is POLH. The test is described as above. The note with it: shRNA.
Regarding TAGCTTTTGTAGTCTCTCTTGT, the sensor-assay potency score (higher = more potent) is -0.253.
TAACTTCTTAGCATCATCTGCC registered a sensor-assay potency score (higher = more potent) of 0.509.
As for TTTAGAGGATTCTTCTAGCTTC, the sensor-assay potency score (higher = more potent) was 0.456.
TTGCTTTAGAGGATTCTTCTAG displayed a sensor-assay potency score (higher = more potent) of -0.177.
Consider TAGAAGCAGACTTTTCTGCTTA, for which the sensor-assay potency score (higher = more potent) was found to be 0.259.
